We go through 10 compounds from PubChem BioAssay (NCI).

Common to all, as to assay: NCI-60 one-dose screen, 48 h (100 = growth as untreated, 0 = no growth, -100 = all killed)
One assay concerns SK-MEL-2 melanoma. The conditions noted are these: 10 µM unless noted.
A further assay concerns SN12C renal. The note with it: 10 µM unless noted.
Another assay has as its system UO-31 renal. The conditions noted are these: 10 µM unless noted.
Another assay has as its system TK-10 renal. The conditions noted are these: 10 µM unless noted.
The subject of another assay is ACHN renal. The note with it: 10 µM unless noted.
A further assay concerns CAKI-1 renal. The note with it: 10 µM unless noted.
In the next assay the test system is CCRF-CEM leukemia. The note with it: 10 µM unless noted.
In a further assay the test system is MOLT-4 leukemia. The note with it: 10 µM unless noted.
The next assay deals with RPMI-8226 leukemia. The note with it: 10 µM.
The test system of the next assay is OVCAR-8 ovarian. The conditions noted are these: 10 µM unless noted.
A further assay relates to OVCAR-5 ovarian. The conditions noted are these: 10 µM unless noted.
For a further assay, the system named is OVCAR-4 ovarian. The note with it: 10 µM unless noted.
For the next assay, the system named is IGROV1 ovarian. The conditions noted are these: 10 µM unless noted.
The next assay has as its system OVCAR-3 ovarian. The note with it: 10 µM unless noted.
The subject of another assay is HS 578T breast. The note with it: 10 µM unless noted.
The next assay has as its system NCI/ADR-RES ovarian. The conditions noted are these: 10 µM unless noted.
The subject of the next assay is SR leukemia. The note with it: 10 µM unless noted.
For the next assay, the system named is A498 renal. The conditions noted are these: 10 µM unless noted.
In a further assay the test system is SK-OV-3 ovarian. The note with it: 10 µM.

This is part of a sample that, as a whole, favours compounds with a hit. Of some 83,000 tested, about 20% had one in any assay.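 Step 1: grow cells in 96-well plates. Step 2: add test compound at a single concentration. Step 3: incubate 48 h. Step 4: record percent growth.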 Values without a mark were called inactive. Activity calls are given as the source filed them. Rule for the calls: active = growth percent below 10; inactive = the rest.

Take `O=C1Nc2ccc(Cl)cc2/C1=N/N=C(c1ccccc1)c1ccccc1`: the growth with SK-MEL-2 melanoma is 103%; in the assay with SN12C renal, 93.7%; with UO-31 renal, 63.9%; in the assay on TK-10 renal it was 111%; with ACHN renal, 87.5%; with CAKI-1 renal, 63%. Moreover, the growth was 92.7% in the assay on CCRF-CEM leukemia; 93.3% in the assay with MOLT-4 leukemia; 92.9% in the assay on RPMI-8226 leukemia; 96% with OVCAR-8 ovarian; 96.2% in the assay on OVCAR-5 ovarian; 85.8% in the assay on OVCAR-4 ovarian. Moreover, the growth in the assay on IGROV1 ovarian is 77.4%; with OVCAR-3 ovarian, 105%; in the assay with HS 578T breast, 97.3%; in the assay on NCI/ADR-RES ovarian, 98%.
In the case of `NS(=O)(=O)c1ccc(C(=O)N/N=C(\CS(=O)(=O)c2ccccc2)c2cc3cc(Br)ccc3o2)cc1`, the growth in the assay with SK-MEL-2 melanoma is 100%; in the assay on SN12C renal, 89%; in the assay on UO-31 renal it was 101%; with TK-10 renal, 107%; with ACHN renal, 99.3%; in the assay with CAKI-1 renal it was 89.9%. Also, the growth was 118% with CCRF-CEM leukemia; 127% in the assay on SR leukemia; 98.3% in the assay on RPMI-8226 leukemia; 75.2% in the assay on OVCAR-8 ovarian; 99.8% with OVCAR-5 ovarian; 92.5% in the assay with IGROV1 ovarian. The results for the growth in the assay on OVCAR-3 ovarian, with HS 578T breast and in the assay on NCI/ADR-RES ovarian were 94.5%, 80.7% and 98%, respectively.
Consider `COc1cc2nc(N3CCC[C@H](NC4=CC(=O)c5ccccc5C4=O)C3)nc(N)c2cc1OC`, for which the growth is 111% in the assay with SK-MEL-2 melanoma; 65.4% in the assay on SN12C renal; -76.1% (active) in the assay on UO-31 renal; -72.6% (active) with TK-10 renal; -100% (active) with ACHN renal; -56.6% (active) with CAKI-1 renal. In addition, the growth in the assay on A498 renal was 93%; in the assay with MOLT-4 leukemia, -41.3% (active); in the assay on SR leukemia it was -20.1% (active); with RPMI-8226 leukemia, -50.1% (active); in the assay on OVCAR-8 ovarian, -57.2% (active); in the assay on OVCAR-5 ovarian, 125%. Besides, the growth was -88% (active) in the assay with OVCAR-4 ovarian; 116% in the assay with SK-OV-3 ovarian; -81.6% (active) in the assay on IGROV1 ovarian; -57.7% (active) in the assay with OVCAR-3 ovarian; -49.1% (active) in the assay on HS 578T breast; 29.4% with NCI/ADR-RES ovarian.
Consider `O=C(c1cnn2c1NC(c1ccc(F)cc1)C2)N1CCCCC1` (configuration not stated), for which the growth was 104% in the assay with SK-MEL-2 melanoma; 104% with SN12C renal; 89.8% in the assay with UO-31 renal; 105% with TK-10 renal; 102% in the assay on ACHN renal; 93.4% in the assay with CAKI-1 renal. Moreover, the growth with CCRF-CEM leukemia is 105%; with MOLT-4 leukemia, 108%; in the assay with RPMI-8226 leukemia it was 103%; with OVCAR-8 ovarian, 106%; with OVCAR-5 ovarian it was 102%; in the assay with OVCAR-4 ovarian, 98.7%. Moreover, the growth in the assay with IGROV1 ovarian was 103%; in the assay on OVCAR-3 ovarian, 106%; in the assay on HS 578T breast it was 99.8%; in the assay on NCI/ADR-RES ovarian it was 109%.
On to `Cc1ccc(S(=O)(=O)c2ccc3[nH]c(=O)[nH]c(=O)c3c2)cc1`, for which the growth is 100% in the assay on SK-MEL-2 melanoma; 97.7% in the assay with SN12C renal; 96.1% in the assay with UO-31 renal; 93.8% with TK-10 renal; 109% in the assay on ACHN renal; 97.1% in the assay on CAKI-1 renal. Moreover, the growth in the assay with CCRF-CEM leukemia is 91.4%; in the assay with MOLT-4 leukemia, 94.6%; in the assay on RPMI-8226 leukemia it was 95.6%; in the assay with OVCAR-8 ovarian, 95.2%; in the assay with OVCAR-5 ovarian, 107%; in the assay on OVCAR-4 ovarian, 97.9%. For the same compound, the growth is 97.2% with SK-OV-3 ovarian; 104% in the assay with IGROV1 ovarian; 110% with OVCAR-3 ovarian; 101% with HS 578T breast; 107% in the assay on NCI/ADR-RES ovarian.
With `C[C@]1(CO)C[C@@H](O)C[C@]2(C)[C@@H]1CC[C@@]13C[C@@H]4[C@@H](C[C@H]12)[C@]4(C)C3`, the growth in the assay with SK-MEL-2 melanoma was 102%; with SN12C renal, 99.1%; with UO-31 renal it was 83.9%; in the assay on TK-10 renal it was 103%; in the assay with ACHN renal, 97.7%; in the assay on CAKI-1 renal, 89.5%. For the same compound, the growth in the assay with CCRF-CEM leukemia was 116%; in the assay on MOLT-4 leukemia, 108%; in the assay on SR leukemia, 118%; in the assay on RPMI-8226 leukemia, 114%; in the assay with OVCAR-8 ovarian, 105%; in the assay on OVCAR-5 ovarian, 97.6%. The growth was 104% with OVCAR-4 ovarian; 106% in the assay with IGROV1 ovarian; 113% with OVCAR-3 ovarian; 102% in the assay on HS 578T breast; 105% in the assay on NCI/ADR-RES ovarian.
Turning to `CCCOC(=O)c1ccc2c(c1)[N+](=O)C(C(=O)c1ccccc1)=C(C(F)(F)F)[N+]2=O`, the growth was -87.6% (active) in the assay with SK-MEL-2 melanoma; -92.3% (active) with SN12C renal; -89% (active) in the assay with UO-31 renal; -99.1% (active) in the assay on TK-10 renal; -91.8% (active) in the assay on ACHN renal; -92.5% (active) with CAKI-1 renal. For the same compound, the growth in the assay on A498 renal was -90.9% (active); in the assay on MOLT-4 leukemia, -63.3% (active); with SR leukemia it was -41.4% (active); in the assay on OVCAR-8 ovarian, -86% (active); with OVCAR-5 ovarian, -87.7% (active); with OVCAR-4 ovarian it was -73.1% (active). The growth in the assay on SK-OV-3 ovarian was -99.9% (active); with IGROV1 ovarian it was -74.4% (active); in the assay on OVCAR-3 ovarian, -95.3% (active); in the assay on HS 578T breast it was -52% (active); with NCI/ADR-RES ovarian, -43.1% (active).
With `N#Cc1c(-c2cccc(F)c2)cc(-c2ccc(Br)s2)[nH]c1=O`, the growth with SK-MEL-2 melanoma is 60%; with SN12C renal, 92.4%; in the assay with UO-31 renal it was 74.1%; with TK-10 renal, 108%; with ACHN renal, 91.9%; in the assay with CAKI-1 renal it was 49.8%. The growth with CCRF-CEM leukemia is 90.7%; in the assay on MOLT-4 leukemia, 82.6%; in the assay on SR leukemia it was 40.7%; in the assay on RPMI-8226 leukemia it was 73.9%; in the assay on OVCAR-8 ovarian, 83.3%; with OVCAR-5 ovarian, 102%. Further, the growth is 92% in the assay on OVCAR-4 ovarian; 67.3% in the assay with IGROV1 ovarian; 39.5% in the assay on OVCAR-3 ovarian; 69% in the assay on HS 578T breast; 44.7% in the assay on NCI/ADR-RES ovarian.
Consider `Cn1c(=O)c2c(-c3ccccc3F)n(-c3ccc4c(c3)OCO4)cc2n(C)c1=O`, for which the growth is 133% in the assay on SK-MEL-2 melanoma; 90.4% with SN12C renal; 82.4% in the assay on UO-31 renal; 115% in the assay with TK-10 renal; 100% in the assay with ACHN renal; 89.6% with CAKI-1 renal. In addition, the growth in the assay with A498 renal is 69.5%; in the assay on MOLT-4 leukemia it was 72.9%; with SR leukemia it was 68.1%; with RPMI-8226 leukemia, 52.9%; with OVCAR-8 ovarian, 99.1%; in the assay on OVCAR-5 ovarian, 98.6%. The growth with OVCAR-4 ovarian is 104%; in the assay on SK-OV-3 ovarian, 110%; with IGROV1 ovarian it was 101%; with OVCAR-3 ovarian it was 114%; with HS 578T breast, 88.2%; in the assay with NCI/ADR-RES ovarian it was 95.8%.
As to `Cc1ccccc1-c1cc(-c2ccc(Br)s2)[nH]c(=O)c1C#N`, the growth is 113% with SK-MEL-2 melanoma; 102% with SN12C renal; 83.3% in the assay with UO-31 renal; 109% with TK-10 renal; 101% in the assay with ACHN renal; 88.1% with CAKI-1 renal. Also, the growth was 106% in the assay with CCRF-CEM leukemia; 100% in the assay with SR leukemia; 102% with RPMI-8226 leukemia; 105% in the assay on OVCAR-8 ovarian; 104% in the assay with OVCAR-5 ovarian; 108% in the assay on OVCAR-4 ovarian. For the same compound, the growth with IGROV1 ovarian was 96.5%; with OVCAR-3 ovarian it was 113%; with HS 578T breast it was 96%; in the assay with NCI/ADR-RES ovarian, 98.5%.
